Assay [1] can be described thus: qHTS for differential inhibitors of proliferation of Plasmodium falciparum line Dd2 (AID 1882). Further: nearly all actives have a fitted effect of over 65% in size. Further: potency means the concentration at half of the fitted maximal effect. Particulars: Potency: Plasmodium falciparum Dd2 proliferation inhibition. The method in brief:
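RBC culture, 0.3% parasitemia / 2.5% Hct final; cpd added by pin tool in DMSO; 72 h, 37 C, 5% CO2; lysis buffer + SYBR Green I, o/n RT dark; FI 485/535; norm. to artemisinin 0.29 uM and DMSO.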
For orientation: Quantitative high-throughput screening tests each substance at several concentrations.

Assay [2] in a line: qHTS for differential inhibitors of proliferation of Plasmodium falciparum line W2 (AID 1883).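 Further: parasites grown with compound for 72 h before lysis and staining.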 Further: potency means the concentration at half of the fitted maximal effect. As to conditions: Potency: Plasmodium falciparum W2 proliferation inhibition.
Assay [3] can be described thus: qHTS for differential inhibitors of proliferation of Plasmodium falciparum line HB3 (AID 1886).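 Further: parasites grown with compound for 72 h before SYBR Green readout.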 Further: potency means the concentration at half of the fitted maximal effect. As to conditions: Potency: Plasmodium falciparum HB3 proliferation inhibition.
The target in assay [4] is Ferritin light chain (Equus caballus) (UniProt P02791). As to the kind of experiment: qHTS Validation Assay for Identification of Novel General Anesthetics (AID 2323). Further: series mostly up to about 77 µM. The method in brief:
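Horse-spleen apoferritin (10 uM) in PBS with 50% saturated 1-aminoanthracene; compounds pin-transferred, 10 min at room temperature. Fluorescence read at 380/535 nm, normalized to free 1-AMA and 1-AMA/apoferritin values; four-parameter Hill fit.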

Assay [5] concerns the target RecQ-like DNA helicase BLM (Homo sapiens) (UniProt P54132). In words: qHTS Validation Assay for Inhibitors of Bloom's syndrome helicase (BLM) (AID 2364). Summed up: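 Forked 20-bp duplex substrate (200 nM, TAMRA/BHQ-2) plus 2 mM ATP added after 15 min compound preincubation with 50 nM enzyme, pH 8.0, poly(dI-dC) 2.5 ug/ml. Strand separation followed by fluorescence (525/598 nm) over 2 h, normalized to enzyme-free and DMSO controls.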

Assay [6] in a line: Cytometric Cell-Based qHTS for Inhibitors of the mTORC1 Signaling Pathway in MEF (Tsc2-/-, p53-/-) Cells (AID 2660).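 Further: Tsc2 and p53 null MEFs carrying empty vector with compound for 24 h; percent of cells above a phospho-rpS6 to PI ratio cutoff in each well; series mostly up to about 38 µM.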 The method in brief: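 Immunofluorescence qHTS of rpS6 Ser235/236 phosphorylation: MEFs (Tsc2-/-, p53-/-) treated 24 h, 37 C, in DMEM + 10% FBS. Alexa-488 signal normalized to PI count, referenced to rapamycin (7.5 nM) and DMSO; PI cell number recorded for viability.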

Assay [7] in a line: High Content Imaging Cell-Based qHTS for Inhibitors of the mTORC1 Signaling Pathway in MEF (Tsc2-/-, p53-/-) Cells (AID 2666).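 Further: percent of cells scored positive for phospho-rpS6 Ser235/236 immunostaining by imaging.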 Summed up: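 Tsc2-/-, p53-/- MEFs (empty-vector stable) grown in DMEM + 10% FBS were exposed to compounds for 24 hrs at 37 degree Celsius, fixed, and stained with Alexa-488 anti-phospho-rpS6 Ser235/236 plus Hoechst. Imaging gave the percentage of positive cells per well.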

The nature of assay [8]: High Content Imaging Cell-Based qHTS for Inhibitors of the mTORC1 Signaling Pathway in MEF Cells (AID 2667).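 Further: Tsc2-/- p53-/- MEFs stably re-expressing wild-type Tsc2 exposed 24 h; series mostly up to about 38 µM.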 The method in brief: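 Tsc2-/-, p53-/- MEFs stably re-expressing WT Tsc2, grown in DMEM + 10% FBS, were treated with compounds for 24 hrs at 37 degree Celsius, fixed, and stained with Alexa-488 phospho-rpS6 Ser235/236 antibody plus Hoechst; results given as % positive cells.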

The nature of assay [9]: Cytometry Cell-Based qHTS for Inhibitors of the mTORC1 Signaling Pathway in MEF cells (AID 2668).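 Further: Tsc2-/- p53-/- mouse embryonic fibroblasts stably re-expressing wild-type Tsc2; percent cells positive for phospho-rpS6 Ser235/236 relative to propidium iodide stain; series mostly up to about 38 µM.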 The method in brief:
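MEFs (Tsc2-/-, p53-/- stably expressing WT Tsc2) treated 24 h at 37 degree Celsius, fixed, stained with Alexa-488 anti-phospho-rpS6 Ser235/236 and propidium iodide; Acumen laser scanning. Reported as % positive cells, phospho-S6 normalized to PI.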

Assay [10] is described as follows: Validation screen for small molecules that induce DNA re-replication in MCF 10A normal breast cells (AID 463097). Further: nearly all actives have a fitted effect of over 60% in size. The method in brief:
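MCF 10A cells exposed to compound 48 hr at 37 C, 5% CO2, then Hoechst-stained 40 min. Laser-scanning imaging of nuclear DNA content (405 nm ex, 500-530 nm em); re-replication scored as rise in nuclei with elevated fluorescence intensity.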

Assay [11] has as its target Ubiquitin carboxyl-terminal hydrolase 2 (Homo sapiens) (UniProt O75604). As to the kind of experiment: qHTS Validation Assay for Inhibitors of Ubiquitin-specific Protease USP2a Using CHOP2 as the Reporter (AID 463106). Summed up:
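Readout was coupled fluorescence (Ex 485/Em 531 nm), read 60 min after adding 25 nM final Ub-CHOP2 and 25 nM reporter substrate. Beforehand, 10 nM final USP2 core had 30 min at RT with compound in pH 8.0 buffer. Curves were fitted after normalization to NEM and flagged for artifacts using time-zero reads.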

In assay [12] the target is DNA polymerase III PolC-type (Bacillus subtilis (strain 168)) (UniProt P13267). As to the kind of experiment: qHTS Validation Assay for the Inhibitors of DNA Replication in Gram-Positive Bacteria (AID 485295).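 Further: PicoGreen fluorescence of double-stranded DNA made on primed circular M13 template; series mostly up to about 57 µM.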 The method in brief:
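Reconstituted B. subtilis Pol III holoenzyme (PolC, beta clamp, SSB, primase) preincubated with compound, then M13Gori single-stranded circular template with dNTPs/NTPs added; room temperature reaction. Stopped with EDTA/PicoGreen; dsDNA fluorescence read, EDTA as full-inhibition control.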

In assay [13] the target is Tumor susceptibility gene 101 protein (Homo sapiens) (UniProt Q99816). As to the kind of experiment: qHTS Validation Assay for Iinhibitors of HIV-1 Budding by Blocking the Interaction of PTAP/TSG101 (AID 485342; calls by dose curve). The method in brief: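 Tsg101 binding domain (10 uM) with FITC-labeled PTAP peptide (50 nM) in HEPES pH 7.5 buffer, 20 min at r.t. with compounds. Binding measured by fluorescence polarization.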
Chain of Tumor susceptibility gene 101 protein (Homo sapiens) (Q99816 whole entry, looked up, the tested form may be a part): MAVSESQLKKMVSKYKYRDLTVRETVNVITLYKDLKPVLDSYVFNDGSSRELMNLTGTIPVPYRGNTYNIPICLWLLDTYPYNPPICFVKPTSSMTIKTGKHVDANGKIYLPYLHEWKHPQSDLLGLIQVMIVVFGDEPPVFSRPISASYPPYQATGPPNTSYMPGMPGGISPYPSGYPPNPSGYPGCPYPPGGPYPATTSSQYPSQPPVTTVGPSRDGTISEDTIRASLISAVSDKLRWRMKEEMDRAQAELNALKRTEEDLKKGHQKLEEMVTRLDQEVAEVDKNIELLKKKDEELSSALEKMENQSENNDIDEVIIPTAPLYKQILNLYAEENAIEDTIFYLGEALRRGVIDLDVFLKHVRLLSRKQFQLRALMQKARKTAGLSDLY

The nature of assay [14]: qHTS Validation Assay to Find Inhibitors of Chronic Active B-Cell Receptor Signaling (AID 485345; active means well fitted curve in the direction sought with a large enough effect in the main read-out, with a control signal flat, not every such curve was filed as active). The method in brief:
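Read-out: ratio of filter-corrected green (IkappaBalpha fusion) to red (native) luciferase signal in doxycycline-induced TMD8 cells after 4 h at 37C. Titration spanned 46 uM–3 nM; Data were normalised to basal cells and 10 uM MG-132 wells.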

Assay [15] deals with Beta-2 adrenergic receptor (Homo sapiens) (UniProt P07550). In words: qHTS validation assay of beta-arrestin-biased ligands of beta2-adrenergic receptor (AID 485366). The method in brief: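 Agonism was measured as beta-arrestin recruitment to recombinant beta2-AR, releasing tTA to drive luciferase. Cells were exposed for 18 hr at 37 degrees C to a series up to 46 microM. %Activity from corrected luminescence gave concentration-response curves.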
Chain of Beta-2 adrenergic receptor (Homo sapiens) (P07550 whole entry, looked up): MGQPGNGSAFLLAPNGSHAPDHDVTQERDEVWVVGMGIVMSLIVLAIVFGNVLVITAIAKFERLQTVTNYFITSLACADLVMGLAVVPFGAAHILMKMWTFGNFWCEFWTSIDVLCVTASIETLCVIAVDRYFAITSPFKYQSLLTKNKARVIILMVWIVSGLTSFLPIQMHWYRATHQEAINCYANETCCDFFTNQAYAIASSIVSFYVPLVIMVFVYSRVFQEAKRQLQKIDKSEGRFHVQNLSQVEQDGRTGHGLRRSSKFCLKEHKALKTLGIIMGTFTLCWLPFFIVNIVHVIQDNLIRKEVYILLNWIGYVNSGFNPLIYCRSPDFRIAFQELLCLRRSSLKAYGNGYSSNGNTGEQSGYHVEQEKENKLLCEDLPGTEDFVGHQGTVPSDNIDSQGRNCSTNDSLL

The target of assay [16] is ATP-dependent DNA helicase Q1 (Homo sapiens) (UniProt P46063). In words: qHTS Validation Assay for Inhibitors of RecQ-Like Dna Helicase 1 (RECQ1) (AID 2353). Summed up: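 RECQ1T1 50 nM; forked duplex (20 bp + 30-nt ss tails) 200 nM, ATP 2 mM final; pH 8.0, 2 mM MgCl2, 2.5 ug/ml poly(dI-dC); 15 min compound preincubation; discontinuous kinetic read over 2 h at RT.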
Chain of ATP-dependent DNA helicase Q1 (Homo sapiens) (P46063 whole entry, looked up): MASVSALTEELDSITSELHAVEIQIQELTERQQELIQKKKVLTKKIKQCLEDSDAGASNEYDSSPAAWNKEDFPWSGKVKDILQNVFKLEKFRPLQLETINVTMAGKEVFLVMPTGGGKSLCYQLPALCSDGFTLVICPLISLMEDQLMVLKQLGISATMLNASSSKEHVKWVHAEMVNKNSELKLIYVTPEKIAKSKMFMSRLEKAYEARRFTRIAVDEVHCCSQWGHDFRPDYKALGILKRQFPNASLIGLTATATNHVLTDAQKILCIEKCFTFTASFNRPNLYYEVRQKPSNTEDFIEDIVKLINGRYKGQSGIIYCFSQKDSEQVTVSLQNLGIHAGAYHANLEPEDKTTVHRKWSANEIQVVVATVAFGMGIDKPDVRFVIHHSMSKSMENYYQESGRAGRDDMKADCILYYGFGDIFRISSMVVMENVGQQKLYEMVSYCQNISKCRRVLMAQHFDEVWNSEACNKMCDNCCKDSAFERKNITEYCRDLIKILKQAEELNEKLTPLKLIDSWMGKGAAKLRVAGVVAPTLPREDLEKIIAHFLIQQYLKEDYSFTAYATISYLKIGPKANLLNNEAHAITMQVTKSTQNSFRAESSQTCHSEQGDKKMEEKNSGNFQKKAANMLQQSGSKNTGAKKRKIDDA

Records with an inconclusive call do not appear. Active and inactive are the calls of the source. Unless noted, the call rests on the fitted dose curve; in most records, active means well fitted curve in the direction sought with a large enough effect; inconclusive means small, poorly fitted or top-dose-only effect, or another doubt; inactive means no such curve, though single readings can be large; an effect the other way counts as inactive or inconclusive.

Chain of RecQ-like DNA helicase BLM (Homo sapiens) (P54132 whole entry, looked up): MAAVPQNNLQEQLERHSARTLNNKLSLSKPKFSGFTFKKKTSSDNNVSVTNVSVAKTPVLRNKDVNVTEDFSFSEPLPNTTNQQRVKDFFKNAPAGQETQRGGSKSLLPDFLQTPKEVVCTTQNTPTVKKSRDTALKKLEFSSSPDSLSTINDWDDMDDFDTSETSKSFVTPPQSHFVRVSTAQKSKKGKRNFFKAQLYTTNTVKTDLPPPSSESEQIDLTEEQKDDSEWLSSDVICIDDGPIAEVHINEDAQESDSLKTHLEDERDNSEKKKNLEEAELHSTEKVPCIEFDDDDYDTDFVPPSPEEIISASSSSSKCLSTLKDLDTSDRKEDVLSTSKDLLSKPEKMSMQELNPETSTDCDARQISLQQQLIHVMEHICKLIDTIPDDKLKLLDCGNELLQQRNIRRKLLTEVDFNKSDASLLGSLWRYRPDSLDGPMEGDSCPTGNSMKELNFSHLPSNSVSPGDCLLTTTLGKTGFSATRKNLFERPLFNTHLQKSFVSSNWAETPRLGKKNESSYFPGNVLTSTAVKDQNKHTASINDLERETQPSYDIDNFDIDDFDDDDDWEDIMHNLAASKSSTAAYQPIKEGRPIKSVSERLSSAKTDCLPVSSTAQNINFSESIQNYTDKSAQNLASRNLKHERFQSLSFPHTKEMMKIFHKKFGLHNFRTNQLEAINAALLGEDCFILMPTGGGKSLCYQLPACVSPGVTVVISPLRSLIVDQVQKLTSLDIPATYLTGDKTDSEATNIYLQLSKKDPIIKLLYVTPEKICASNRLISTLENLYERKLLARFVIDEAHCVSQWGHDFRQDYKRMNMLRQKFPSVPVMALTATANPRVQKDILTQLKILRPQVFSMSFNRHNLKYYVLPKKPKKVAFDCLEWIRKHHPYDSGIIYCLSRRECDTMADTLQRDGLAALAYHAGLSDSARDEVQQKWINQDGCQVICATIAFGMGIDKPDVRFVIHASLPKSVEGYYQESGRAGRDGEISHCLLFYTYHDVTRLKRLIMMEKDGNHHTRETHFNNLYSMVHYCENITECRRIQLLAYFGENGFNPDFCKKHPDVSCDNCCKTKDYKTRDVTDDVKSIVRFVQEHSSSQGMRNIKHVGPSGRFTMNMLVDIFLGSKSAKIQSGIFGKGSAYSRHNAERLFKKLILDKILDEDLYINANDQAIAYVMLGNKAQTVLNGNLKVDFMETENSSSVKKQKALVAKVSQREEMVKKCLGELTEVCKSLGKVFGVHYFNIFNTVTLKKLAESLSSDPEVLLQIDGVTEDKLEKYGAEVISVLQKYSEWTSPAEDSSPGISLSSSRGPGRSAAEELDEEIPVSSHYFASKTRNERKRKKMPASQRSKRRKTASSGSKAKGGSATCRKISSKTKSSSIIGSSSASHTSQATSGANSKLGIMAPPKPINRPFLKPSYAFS
Chain of Ubiquitin carboxyl-terminal hydrolase 2 (Homo sapiens) (O75604 whole entry, looked up): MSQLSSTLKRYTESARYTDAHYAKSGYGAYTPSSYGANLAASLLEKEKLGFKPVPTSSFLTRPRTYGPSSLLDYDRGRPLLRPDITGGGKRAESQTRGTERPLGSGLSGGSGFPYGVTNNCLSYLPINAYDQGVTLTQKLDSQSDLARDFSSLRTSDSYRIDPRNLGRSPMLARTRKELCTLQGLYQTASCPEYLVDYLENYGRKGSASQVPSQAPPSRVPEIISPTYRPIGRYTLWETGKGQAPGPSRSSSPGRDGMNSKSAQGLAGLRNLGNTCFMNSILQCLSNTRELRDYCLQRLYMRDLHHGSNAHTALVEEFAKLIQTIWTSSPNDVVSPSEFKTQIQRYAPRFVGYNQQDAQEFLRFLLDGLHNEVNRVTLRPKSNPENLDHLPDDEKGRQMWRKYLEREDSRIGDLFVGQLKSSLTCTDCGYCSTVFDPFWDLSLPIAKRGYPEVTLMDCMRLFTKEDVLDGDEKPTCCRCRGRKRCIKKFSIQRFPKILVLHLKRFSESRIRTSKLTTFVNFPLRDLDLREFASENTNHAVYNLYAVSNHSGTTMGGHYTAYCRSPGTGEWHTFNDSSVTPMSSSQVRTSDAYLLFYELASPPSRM
Chain of DNA polymerase III PolC-type (Bacillus subtilis (strain 168)) (P13267 whole entry, looked up): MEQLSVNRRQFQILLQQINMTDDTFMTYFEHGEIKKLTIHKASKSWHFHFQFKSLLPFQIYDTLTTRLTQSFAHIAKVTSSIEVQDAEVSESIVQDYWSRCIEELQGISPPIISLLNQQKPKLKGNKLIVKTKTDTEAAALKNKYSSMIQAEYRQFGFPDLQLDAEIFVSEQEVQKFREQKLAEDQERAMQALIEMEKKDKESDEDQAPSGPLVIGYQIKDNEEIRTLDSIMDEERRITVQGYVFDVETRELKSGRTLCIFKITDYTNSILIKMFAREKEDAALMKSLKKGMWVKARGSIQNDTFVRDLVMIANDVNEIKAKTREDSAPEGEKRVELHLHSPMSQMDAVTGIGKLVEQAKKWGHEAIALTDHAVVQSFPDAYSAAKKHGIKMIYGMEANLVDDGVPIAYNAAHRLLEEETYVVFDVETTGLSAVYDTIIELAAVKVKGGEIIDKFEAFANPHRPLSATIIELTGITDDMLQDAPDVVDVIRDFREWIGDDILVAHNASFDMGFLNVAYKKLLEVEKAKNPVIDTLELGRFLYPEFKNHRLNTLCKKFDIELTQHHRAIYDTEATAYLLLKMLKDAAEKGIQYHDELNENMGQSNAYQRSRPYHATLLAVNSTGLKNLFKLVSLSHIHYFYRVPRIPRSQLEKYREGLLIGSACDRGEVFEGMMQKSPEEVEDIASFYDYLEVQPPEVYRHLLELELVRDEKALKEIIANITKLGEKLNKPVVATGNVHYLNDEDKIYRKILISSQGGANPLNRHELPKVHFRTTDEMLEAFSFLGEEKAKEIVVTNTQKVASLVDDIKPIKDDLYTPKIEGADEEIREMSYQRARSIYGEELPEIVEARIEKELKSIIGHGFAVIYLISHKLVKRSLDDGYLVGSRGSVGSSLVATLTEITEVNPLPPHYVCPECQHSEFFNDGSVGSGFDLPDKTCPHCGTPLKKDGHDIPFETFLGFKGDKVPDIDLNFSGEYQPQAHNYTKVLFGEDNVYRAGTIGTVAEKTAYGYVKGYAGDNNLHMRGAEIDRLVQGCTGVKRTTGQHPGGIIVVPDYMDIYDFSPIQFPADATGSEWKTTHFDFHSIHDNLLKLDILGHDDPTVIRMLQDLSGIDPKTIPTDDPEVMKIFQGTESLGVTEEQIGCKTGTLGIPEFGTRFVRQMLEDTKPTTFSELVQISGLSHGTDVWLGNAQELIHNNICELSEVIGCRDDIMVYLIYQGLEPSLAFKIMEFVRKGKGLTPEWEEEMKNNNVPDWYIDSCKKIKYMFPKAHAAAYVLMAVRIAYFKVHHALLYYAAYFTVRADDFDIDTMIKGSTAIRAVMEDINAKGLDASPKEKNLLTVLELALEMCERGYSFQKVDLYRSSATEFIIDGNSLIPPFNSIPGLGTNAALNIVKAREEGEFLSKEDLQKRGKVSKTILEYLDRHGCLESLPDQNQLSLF

Take `OCC1NCC(O)C(O)C1O` (centres undefined): the Potency result in assay [1], in assay [2], in [3], in [4], in assay [5] and in [7] was “inactive” in each case. Also, the Potency entry in assay [8], in [9], in assay [10], in assay [11] and in [12] was “inactive” in each case. For the same compound, the compound was called inactive in [6], in [13], in [14] and in [15].
For `O[Si](CCCN1CCCCC1)(c1ccc(F)cc1)C1CCCCC1` (centres undefined), the Potency in [1] is 0.141 µM (active); in assay [2], 0.0631 µM (active); in [3] it was 0.0708 µM (active). The Potency result in assay [16], in [7], in assay [10], in assay [11] and in assay [12] was “inactive” each time. The call in assay [6], in assay [13] and in assay [15] was inactive.
Regarding `C=CCN1CCc2c(cc(O)c(O)c2Cl)C(c2ccccc2)C1` (centres undefined), the Potency in assay [1] was 10 µM (active); in assay [2], 3.55 µM (active); in assay [3], 7.08 µM (active). For the same compound, the Potency entry in assay [16], in [7], in assay [11] and in [12] was “inactive” each time. The outcome in [6] was inactive.
With `Cn1cc(C(F)(F)F)nc1-c1ccc(OCC(O)CNCCOc2ccc(O)c(C(N)=O)c2)cc1` (centres undefined), the Potency entry in assay [1], in assay [16], in assay [7], in assay [9], in assay [10] and in [11] was “inactive” in each case. Also, the Potency entry in [12] was “inactive”. Further, the Potency is 10 µM (active) in assay [2] and 5.62 µM (active) in [3]. Moreover, the compound was called inactive in assay [6] and in [13].
In the case of `CC(C)C[C@H](NC(=O)[C@H](O)[C@H](N)Cc1ccccc1)C(=O)O`, the Potency result in assay [1], in assay [2], in assay [3], in [16], in assay [7] and in assay [8] was “inactive” in each case. The Potency result in assay [9], in assay [10], in assay [11] and in [12] was “inactive” throughout. The compound was classed as inactive in assay [6], in assay [13] and in [15].
`COc1ccccc1N1CCN(CCCCNC(=O)c2ccc3ccccc3c2)CC1`: the Potency in [1] was 10 µM (active); in assay [2], 2.51 µM (active); in [3] it was 5.01 µM (active). Besides, the Potency entry in assay [16], in assay [5], in assay [7], in assay [10], in assay [11] and in [12] was “inactive” each time. Further, the outcome in assay [6], in assay [14] and in assay [15] was inactive.
For `C=CCN1CCc2c(cc(O)c(O)c2Br)[C@@H](c2ccccc2)C1`, the Potency is 8.91 µM (active) in assay [1], 3.98 µM (active) in [2] and 7.08 µM (active) in assay [3]. Also, the Potency entry in assay [4], in assay [16], in assay [7], in assay [11] and in [12] was “inactive” in each case. The compound was classed as inactive in assay [6], in assay [14] and in assay [15].
With `O=C(O)C1=CCNCC1`, the Potency result in assay [1], in [2], in [3], in assay [4], in assay [16] and in assay [7] was “inactive” in each case. The Potency entry in [8], in [9], in assay [10], in [11] and in assay [12] was “inactive” throughout. The call in assay [14] and in assay [15] was inactive.
`CC(=O)NNC(=O)N1Cc2ccccc2Oc2ccc(Cl)cc21`: the Potency result in [1], in [2], in assay [3], in [16], in [7] and in [8] was “inactive” in each case. Also, the Potency entry in assay [10], in [11] and in assay [12] was “inactive” each time. The compound was called inactive in assay [13] and in [14].
As for `CO/N=C(\C(=O)N[C@@H]1C(=O)N2C(C(=O)O)=C(CSc3nc(=O)c(O)nn3C)CSC12)c1csc(N)n1` (some centres undefined), the Potency entry in assay [1], in assay [2], in assay [3], in assay [4], in assay [7] and in assay [8] was “inactive” in each case. In addition, the Potency result in assay [9], in assay [10], in assay [11] and in [12] was “inactive” each time. Moreover, the call in [6], in assay [14] and in assay [15] was inactive.
For `O=C(O)/C=C/c1ccc(O)c(O)c1`, the Potency entry in [1], in [2], in assay [3], in assay [16], in assay [5] and in [7] was “inactive” throughout. Besides, the Potency entry in assay [8], in assay [9], in [10], in [11] and in assay [12] was “inactive” each time. For the same compound, the compound was called inactive in assay [6] and in assay [13].
As to `CC(=O)N[C@@H](Cc1c[nH]c2ccccc12)C(=O)OCc1cc(C(F)(F)F)cc(C(F)(F)F)c1`, the Potency result in [1], in assay [2], in [3], in [7], in [8] and in [9] was “inactive” in each case. In addition, the Potency entry in assay [10], in [11] and in assay [12] was “inactive” each time. Besides, the compound was classed as inactive in assay [6], in assay [13], in [14] and in [15].
